Laboratory results: the supplement of paper PMC7411054
Where a name gives a salt, the structure may show the parent alone.

Columns and labels:
Conditions in all cases: treatment time: 24 h
A549-ACTB-RAB5A [1] = assay: lowest phenotypically active concentration; higher = less potent
In short: (§1)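 Four wells per concentration (0.3, 1, 3 or 9 µM) were treated for 24 h in each of fifteen gene-edited reporter lines from A549, HepG2 and WPMY1 cells, then imaged live. After normalising live-cell features to solvent control wells, deviation was defined as ≥3 of 4 wells lying past the 95th percentile of control Euclidean distances. Reproducibility was defined as a median replicate Pearson correlation above the 95th percentile of non-replicates. Both had to hold for phenotypic activity.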

A549-CANX-COX4 [2] = assay: as above
In short: as §1

A549-GM130-SQSTM1 [3] = assay: as above
In short: as §1

A549-TP53BP1-CLTA [4] = assay: as above
In short: as §1

A549-TUBA1B-RELA [5] = assay: as above
In short: as §1

HepG2-TP53BP1-CLTA [6] = assay: as above
In short: as §1

A549-ACTB-RAB5A [7] = assay: phenotypically active (imaging signature differs from DMSO and reproducible) at any of 0.3-9 uM (binary (1 = active, 0 = inactive)); higher = active
In short: as §1

A549-CANX-COX4 [8] = assay: as above
In short: as §1

A549-GM130-SQSTM1 [9] = assay: as above
In short: as §1

A549-TP53BP1-CLTA [10] = assay: as above
In short: as §1

A549-TUBA1B-RELA [11] = assay: as above
In short: as §1

HepG2-ACTB-RAB5A = assay: as above
In short: as §1

HepG2-CANX-COX4 = assay: as above
In short: as §1

HepG2-GM130-SQSTM1 = assay: as above
In short: as §1

HepG2-TP53BP1-CLTA [12] = assay: as above
In short: as §1

HepG2-TUBA1B-RELA = assay: as above
In short: as §1

WPMY1-CANX-COX4 = assay: as above
In short: as §1

WPMY1-GM130-SQSTM1 = assay: as above
In short: as §1

WPMY1-TP53BP1-CLTA = assay: as above
In short: as §1

WPMY1-TUBA1B-RELA = assay: as above
In short: as §1

| Compound | lowest phenotypically active concentration (A549-ACTB-RAB5A [1]) | lowest phenotypically active concentration (A549-CANX-COX4 [2]) | lowest phenotypically active concentration (A549-GM130-SQSTM1 [3]) | lowest phenotypically active concentration (A549-TP53BP1-CLTA [4]) | lowest phenotypically active concentration (A549-TUBA1B-RELA [5]) | lowest phenotypically active concentration (HepG2-TP53BP1-CLTA [6]) | phenotypically active (A549-ACTB-RAB5A [7]) | phenotypically active (A549-CANX-COX4 [8]) | phenotypically active (A549-GM130-SQSTM1 [9]) | phenotypically active (A549-TP53BP1-CLTA [10]) | phenotypically active (A549-TUBA1B-RELA [11]) | phenotypically active (HepG2-ACTB-RAB5A) | phenotypically active (HepG2-CANX-COX4) | phenotypically active (HepG2-GM130-SQSTM1) | phenotypically active (HepG2-TP53BP1-CLTA [12]) | phenotypically active (HepG2-TUBA1B-RELA) | phenotypically active (WPMY1-CANX-COX4) | phenotypically active (WPMY1-GM130-SQSTM1) | phenotypically active (WPMY1-TP53BP1-CLTA) | phenotypically active (WPMY1-TUBA1B-RELA) |
| --- | --- | --- | --- | --- | --- | --- | --- | --- | --- | --- | --- | --- | --- | --- | --- | --- | --- | --- | --- | --- |
| COc1ccccc1S(=O)(=O)Nc1ccc2c(c1)CN(C)C(=O)N2 | 1 µM | 3 µM | 3 µM | 3 µM | 3 µM | 3 µM | 1 (active) | 1 (active) | 1 (active) | 1 (active) | 1 (active) | 1 (active) | 1 (active) | 1 (active) | 1 (active) | 1 (active) | 1 (active) | 1 (active) | 1 (active) | 1 (active) |
| COc1ccc(S(=O)(=O)Nc2cccnc2Nc2ccc(O)cc2)cc1 | 1 µM | 1 µM | 1 µM | 1 µM | 3 µM | 1 µM | 1 (active) | 1 (active) | 1 (active) | 1 (active) | 1 (active) | 1 (active) | 1 (active) | 1 (active) | 1 (active) | 1 (active) | 1 (active) | 1 (active) | 1 (active) | 1 (active) |
| C[C@@H](Oc1cc(-n2cnc3ccc(CN4CCN(C)CC4)cc32)sc1C(N)=O)c1ccccc1C(F)(F)F | ≤ 0.3 µM | ≤ 0.3 µM | ≤ 0.3 µM | ≤ 0.3 µM | ≤ 0.3 µM | ≤ 0.3 µM | 1 (active) | 1 (active) | 1 (active) | 1 (active) | 1 (active) | 1 (active) | 1 (active) | 1 (active) | 1 (active) | 1 (active) | 1 (active) | 1 (active) | 1 (active) | 1 (active) |
| COc1cc(/C=C/C(=O)N2CCC=CC2=O)cc(OC)c1OC [Piperlongumine] | 3 µM | 9 µM | 3 µM | 9 µM | 9 µM | 9 µM | 1 (active) | 1 (active) | 1 (active) | 1 (active) | 1 (active) | 1 (active) | 1 (active) | 1 (active) | 1 (active) | 1 (active) | 1 (active) | 1 (active) | 1 (active) | 1 (active) |
| Cc1n[nH]c2ccc(-c3cncc(OC[C@@H](N)Cc4ccccc4)c3)cc12 | ≤ 0.3 µM | ≤ 0.3 µM | ≤ 0.3 µM | ≤ 0.3 µM | ≤ 0.3 µM | ≤ 0.3 µM | 1 (active) | 1 (active) | 1 (active) | 1 (active) | 1 (active) | 1 (active) | 1 (active) | 1 (active) | 1 (active) | 1 (active) | 1 (active) | 1 (active) | 1 (active) | 1 (active) |
| CC(C)c1cc(-c2n[nH]c(=O)n2-c2ccc3c(ccn3C)c2)c(O)cc1O [ganetespib] | ≤ 0.3 µM | ≤ 0.3 µM | ≤ 0.3 µM | ≤ 0.3 µM | ≤ 0.3 µM | ≤ 0.3 µM | 1 (active) | 1 (active) | 1 (active) | 1 (active) | 1 (active) | 1 (active) | 1 (active) | 1 (active) | 1 (active) | 1 (active) | 1 (active) | 1 (active) | 1 (active) | 1 (active) |
| C=C1CN(Cc2ccc(C(=O)Nc3ccccc3N)cc2)C(=O)c2ccccc21 | ≤ 0.3 µM | ≤ 0.3 µM | ≤ 0.3 µM | ≤ 0.3 µM | 1 µM | 1 µM | 1 (active) | 1 (active) | 1 (active) | 1 (active) | 1 (active) | 1 (active) | 1 (active) | 1 (active) | 1 (active) | 1 (active) | 1 (active) | 1 (active) | 1 (active) | 1 (active) |
| COc1cc(C(=O)NC2CCN(C)CC2)c(F)cc1Nc1ncc2c(n1)N(C1CCCC1)CC(F)(F)C(=O)N2C [TAK 960 hydrochloride] | ≤ 0.3 µM | ≤ 0.3 µM | ≤ 0.3 µM | ≤ 0.3 µM | ≤ 0.3 µM | ≤ 0.3 µM | 1 (active) | 1 (active) | 1 (active) | 1 (active) | 1 (active) | 1 (active) | 1 (active) | 1 (active) | 1 (active) | 1 (active) | 1 (active) | 1 (active) | 1 (active) | 1 (active) |
| COc1ccc(S(=O)(=O)N(CCO)c2ccccc2CN(C)C/C=C/c2ccc(Cl)cc2)cc1 | 3 µM | 9 µM | 3 µM | 9 µM | 3 µM | 9 µM | 1 (active) | 1 (active) | 1 (active) | 1 (active) | 1 (active) | 1 (active) | 1 (active) | 1 (active) | 1 (active) | 1 (active) | 1 (active) | 1 (active) | 1 (active) | 1 (active) |
| Cc1nc(Nc2ncc(C(=O)Nc3c(C)cccc3Cl)s2)cc(N2CCN(CCO)CC2)n1 [dasatinib] | ≤ 0.3 µM | ≤ 0.3 µM | ≤ 0.3 µM | ≤ 0.3 µM | 1 µM | ≤ 0.3 µM | 1 (active) | 1 (active) | 1 (active) | 1 (active) | 1 (active) | 1 (active) | 1 (active) | 1 (active) | 1 (active) | 1 (active) | 1 (active) | 1 (active) | 1 (active) | 1 (active) |
| O=C(Nc1cccc(Cl)c1)Nc1ncc(CCNc2ncnc3ccsc23)s1 [SNS 314 mesylate] | ≤ 0.3 µM | ≤ 0.3 µM | ≤ 0.3 µM | ≤ 0.3 µM | ≤ 0.3 µM | ≤ 0.3 µM | 1 (active) | 1 (active) | 1 (active) | 1 (active) | 1 (active) | 1 (active) | 1 (active) | 1 (active) | 1 (active) | 1 (active) | 1 (active) | 1 (active) | 1 (active) | 1 (active) |
